Results reported in PubChem BioAssay AID1159580 (chemical genetic matrix, 2015).
Among all 5,500 compounds or so, about 2,000 (36%) were called active. Another 18% or so got no clear call; they are omitted. Rule as the data show it: active = normalized growth mostly below about 0.91 (no sharp cut-off); inconclusive = no clear call, values can overlap the other calls; inactive = mostly above about 0.92. This is one part of the list.

Test: chemical genetic growth profiling, strain panel (AID 1159580);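 also: tested at 20 µM; growth read once vehicle control cultures reached saturation at 30 °C; 1 = growth at the plate median or of vehicle wells; lower values mean less growth of the strain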
Details: S. cerevisiae deletion strains, growth OD

Measured: normalized growth

CC(=CC1CCC(C)C2CCC(C)=C12)C(=O)O (stereo not given)
inactive: locus YAL021C, strain ccr4, hits give low values 0.948 | locus YAL030W, strain snc1, hits give low values 0.93 | locus YBL061C, strain skt5, hits give low values 0.931 | locus YBR009C, strain hhf1, hits give low values 0.958 | locus YBR023C, strain chs3, hits give low values 0.929 | locus YBR231C, strain swc5, hits give low values 0.923 | locus YBR279W, strain paf1, hits give low values 0.95 | locus YCL011C, strain gbp2, hits give low values 0.986 | locus YCL016C, strain dcc1, hits give low values 0.927 | locus YCL069W, strain vba3, hits give low values 0.956 | locus YCR088W, strain abp1, hits give low values 0.938 | locus YDL005C, strain med2, hits give low values 0.953 | locus YDL040C, strain nat1, hits give low values 0.935 | locus YDR001C, strain nth1, hits give low values 0.943 | locus YDR069C, strain doa4, hits give low values 0.931 | locus YDR159W, strain sac3, hits give low values 0.888 | locus YDR195W, strain ref2 1.12 | locus YDR297W, strain sur2, hits give low values 0.943 | locus YDR334W, strain swr1, hits give low values 0.927 | locus YDR335W, strain msn5, hits give low values 0.944 | locus YEL003W, strain gim4, hits give low values 0.958 | locus YEL037C, strain rad23, hits give low values 0.942 | locus YEL061C, strain CIN8 (second series), hits give low values 0.947 | locus YER015W, strain faa2, hits give low values 0.971 | locus YER016W, strain bim1, hits give low values 0.936 | locus YER111C, strain swi4, hits give low values 0.923 | locus YER155C, strain BEM2 (second series), hits give low values 0.873 | locus YFR010W, strain ubp6, hits give low values 0.965 | locus YGL227W, strain vid30, hits give low values 0.952 | locus YGL240W, strain doc1, hits give low values 0.941 | locus YGL253W, strain hxk2, hits give low values 0.937 | locus YHR013C, strain ard1, hits give low values 0.954 | locus YHR027C, strain rpn1, hits give low values 0.956 | locus YHR142W, strain chs7, hits give low values 0.901 | locus YJL092W, strain hpr5, hits give low values 0.93 | locus YJL095W, strain BCK1 (second series), hits give low values 0.927 | locus YJL115W, strain asf1, hits give low values 0.965 | locus YJL154C, strain vps35, hits give low values 0.934 | locus YJL164C, strain tpk1, hits give low values 0.923 | locus YJL166W, strain qcr8, hits give low values 0.917 | locus YKL160W, strain elf1, hits give low values 0.939 | locus YKR026C, strain gcn3, hits give low values 0.939 | locus YLL001W, strain dnm1, hits give low values 0.966 | locus YLL026W, hits give low values 0.946 | locus YLL041C, strain sdh2, hits give low values 0.955 | locus YLR027C, strain aat2, hits give low values 0.953 | locus YLR221C, strain rsa3, hits give low values 0.943 | locus YLR258W, strain gsy2, hits give low values 0.941 | locus YLR357W, strain rsc2, hits give low values 1.01 | locus YLR384C, strain iki3, hits give low values 0.926 | locus YML120C, strain ndi1, hits give low values 0.968 | locus YMR058W, strain fet3, hits give low values 0.937 | locus YMR125W, strain sto1, hits give low values 0.937 | locus YMR129W, hits give low values 0.928 | locus YNL209W, strain ssb2, hits give low values 0.978 | locus YNL248C, strain rpa49, hits give low values 0.972 | locus YNL322C, strain KRE1 (second series), hits give low values 0.94 | locus YNR049C, strain mso1, hits give low values 0.941 | locus YOR001W, strain rrp6, hits give low values 0.942 | locus YOR070C, strain gyp1, hits give low values 0.943 | locus YOR080W, strain dia2, hits give low values 0.961 | locus YOR083W, strain WHI5, hits give low values 0.933 | locus YOR106W, strain vam3, hits give low values 0.914 | locus YOR265W, strain rbl2, hits give low values 0.956 | locus YOR290C, strain snf2, hits give low values 0.918 | locus YPL078C, strain atp4, hits give low values 0.946 | locus YPL106C, strain sse1, hits give low values 1.04
active: locus YAL026C, strain drs2, hits give low values 0.904 | locus YBR171W, strain sec66, hits give low values 0.876 | locus YDR137W, strain rgp1, hits give low values 0.573 | locus YDR392W, strain spt3, hits give low values 0.373 | locus YGL167C, strain pmr1, hits give low values 0.892 | locus YGL173C, strain kem1, hits give low values 0.891 | locus YJL129C, strain trk1, hits give low values 0.799 | locus YKR091W, strain srl3, hits give low values 0.93 | locus YLR262C, strain YPT6 (second series), hits give low values 0.591 | locus YLR320W, strain mms22, hits give low values 0.779 | locus YLR342W, strain FKS1, hits give low values 0.887 | locus YLR370C, strain arc18, hits give low values 0.906 | locus YMR205C, strain PFK2, hits give low values 0.859 | locus YMR231W, strain pep5, hits give low values 0.898 | locus YNL071W, strain lat1, hits give low values 0.875 | locus YOR270C, strain vph1, hits give low values 0.727 | locus YPL051W, strain arl3, hits give low values 0.907 | locus YPL240C, strain hsp82, hits give low values 0.925
